For 8 compounds, Potency and outcome results are on record in PubChem BioAssay (Tox21).

Test [1] can be described thus: A CellTox Green Cytotoxicity Assay to monitor cytotoxicity in HepG2 cells - 24 hour (AID 1224878). Also: nearly all actives have a fitted effect of over 45% in size. The gist of the method: (§1)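 Real-time cytotoxicity: fluorescence of a cell-impermeant cyanine dye binding DNA of dead HepG2 cells, measured repeatedly (0–40 h) during compound exposure at 37 C. Cells seeded 600/well with reagent, dosed after 5 h.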
Test [2] in a line: A CellTox Green Cytotoxicity Assay to monitor cytotoxicity in HepG2 cells - 40 hour (AID 1224879). Also: nearly all actives have a fitted effect of over 40% in size. Put shortly: as §1
The nature of test [3]: qHTS RealTime-Glo MT Cell Viability Assay in HEK293 cells - 0 hour (AID 1224880). Also: top concentration of the series differs between compounds; nearly all actives have a fitted effect of over 45% in size. The gist of the method:
(§2)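 Luminescence, which tracks viable cell number through reduction of the prosubstrate to a NanoLuc substrate, was read over continuous 37 C culture. Cells (600/well) were premixed with reagent and rested 5 h before 23 nL of compound in DMSO was pinned.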
(qHTS replaces the single test concentration by a dilution series.)

Test [4] is described as follows: A CellTox Green Cytotoxicity Assay to monitor cytotoxicity in HEK293 cells - 32 hour (AID 1224881). Also: nearly all actives have a fitted effect of over 40% in size. The gist of the method: (§3)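 Fluorescence from a DNA-binding dye excluded by viable cells was measured repeatedly in the same HEK293 wells (600 cells/well) during continuous compound exposure at 37 C. Each assay gives one read point: 0, 8, 16, 24, 32 or 40 h.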
Test [5] can be described thus: A CellTox Green Cytotoxicity Assay to monitor cytotoxicity in HepG2 cells - 0 hour (AID 1224882). Also: nearly all actives have a fitted effect of over 35% in size. Put shortly: as §1
Test [6] can be described thus: A CellTox Green Cytotoxicity Assay to monitor cytotoxicity in HepG2 cells - 32 hour (AID 1224883). Also: nearly all actives have a fitted effect of over 50% in size. The gist of the method: as §1
Test [7] in a line: A CellTox Green Cytotoxicity Assay to monitor cytotoxicity in HEK293 cells - 8 hour (AID 1224884). Also: nearly all actives have a fitted effect of over 35% in size. Put shortly: as §3
Test [8] can be described thus: qHTS RealTime-Glo MT Cell Viability Assay in HepG2 cells - 16 hour (AID 1224885). Also: nearly all actives have a fitted effect of over 50% in size. Put shortly:
(§4)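 Viability was tracked continuously by NanoLuc luminescence from prosubstrate reduced by living HepG2 cells, at successive time points over 40 h of compound exposure. Cells with reagent were preincubated 5 h at 37 °C before compound addition.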

Test [9] is described as follows: qHTS RealTime-Glo MT Cell Viability Assay in HEK293 cells - 24 hour (AID 1224886). Also: top concentration of the series differs between compounds; nearly all actives have a fitted effect of over 50% in size. Put shortly: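 Viability tracked continuously by luminescence as live cells reduce a prosubstrate for NanoLuc; HEK293 cells preincubated 5 h, compound-treated at 37 C, and read at 0, 8, 16, 24, 32 and 40 h.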
A short description of test [10]: A CellTox Green Cytotoxicity Assay to monitor cytotoxicity in HEK293 cells - 16 hour (AID 1224888). Also: nearly all actives have a fitted effect of over 35% in size. The gist of the method:
as §3

A short description of test [11]: qHTS RealTime-Glo MT Cell Viability Assay in HepG2 cells - 0 hour (AID 1224889). Also: nearly all actives have a fitted effect of over 50% in size. Put shortly: as §4
A short description of test [12]: A CellTox Green Cytotoxicity Assay to monitor cytotoxicity in HepG2 cells - 8 hour (AID 1224890). Also: nearly all actives have a fitted effect of over 45% in size. The gist of the method: as §1
Test [13] in a line: qHTS assay to identify small molecule antagonists of the estrogen receptor alpha (ER-alpha) signaling pathway using the BG1 cell line in the presence of 0.1 nM 17-beta-estradiol - cell viability counter screen (AID 1259241). Also: nearly all actives have a fitted effect of over 40% in size. Put shortly: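 In this screen, hormone-deprived VM7Luc4E2 cells were seeded at 4,000 per well, dosed with compound and 0.1 nM estradiol final, and incubated 22 hr at 37C and 5% CO2; fluorogenic live-cell protease signal reported viability.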

Test [14] can be described thus: qHTS assay to identify small molecule antagonists of the androgen receptor (AR) signaling pathway using the MDA cell line in the presence of 0.5 nM R1881 - cell viability counter screen (AID 1259242). Also: nearly all actives have a fitted effect of over 45% in size. The gist of the method: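 Live-cell protease activity was measured by CellTiter-Fluor fluorescence after 30 min. Before that, MDA-kb2 MMTV-luciferase cells had 16 hr at 37C without CO2, exposed to test compounds and 0.5 nM R1881 final.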

Test [15] can be described thus: qHTS assay to identify small molecule phospholipidosis (PLD) inducers (AID 1259344; active = well fitted curve in the direction sought with a large enough effect; an effect the other way counts as inactive or inconclusive). The gist of the method:
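Read-out is LipidTOX Red fluorescence (ex 595/em 615) imaged in HepG2 cells after 24 h compound exposure at 37 C, with Hoechst nuclear counterstain (ex 352/em 461) allowing per-cell normalisation.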

The nature of test [16]: qHTS assay to identify small molecule HDAC inhibitors (AID 1259364). Also: nearly all actives have a fitted effect of over 45% in size. Also: potency is read from the fitted curve at half-maximal effect. The gist of the method: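 Luminescence read after 30 min room-temperature HDAC-Glo incubation measures cellular class I/II HDAC activity. Compounds were applied for 2 hr at 37 C to HCT-116 wild-type cells seeded the day before.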
Test [17] is described as follows: qHTS assay to identify small molecule HDAC inhibitors - cell viability counter screen (AID 1259365). The gist of the method: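 Measured quantity is CellTiter-Glo luminescence from wild-type HCT-116 cells after compound incubation of 2hr at 37C, 5% CO2; reagent developed 30min at room temperature.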
A short description of test [18]: qHTS RealTime-Glo MT Cell Viability Assay in HEK293 cells - 8 hour (AID 1224887). Put shortly:
as §2

Test [19] concerns the target Estrogen receptor (Homo sapiens) (UniProt P03372). Briefly: qHTS assay to identify small molecule antagonists of the estrogen receptor alpha (ER-alpha) signaling pathway using the BG1 cell line in the presence of 0.1 nM 17-beta-estradiol (AID 1259244). Also: nearly all actives have a fitted effect of over 50% in size. The gist of the method: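 Luciferase luminescence (ONE-Glo, 30 min at room temperature) was read after 22 hr at 37C exposure to compounds plus 17beta-estradiol at 0.1 nM final. Cells were VM7Luc4E2 with endogenous ER-alpha and an ERE-driven luciferase, pre-cultured 5 days in hormone-depleted medium.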

For test [20], the target named is Androgen receptor (Homo sapiens) (UniProt P10275). The test is described as follows: qHTS assay to identify small molecule antagonists of the androgen receptor (AR) signaling pathway using the MDA cell line in the presence of 0.5 nM R1881 (AID 1259243). Also: nearly all actives have a fitted effect of over 50% in size. The gist of the method: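 Luminescent reporter readout (ONE-Glo, 30 min, room temperature) after 16 hr co-treatment of MDA-kb2 cells with test compounds and 0.5 nM R1881 final, at 37C without CO2. The MMTV-driven luciferase responds to both AR and GR.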
Chain of Androgen receptor (Homo sapiens) (P10275 whole entry, looked up): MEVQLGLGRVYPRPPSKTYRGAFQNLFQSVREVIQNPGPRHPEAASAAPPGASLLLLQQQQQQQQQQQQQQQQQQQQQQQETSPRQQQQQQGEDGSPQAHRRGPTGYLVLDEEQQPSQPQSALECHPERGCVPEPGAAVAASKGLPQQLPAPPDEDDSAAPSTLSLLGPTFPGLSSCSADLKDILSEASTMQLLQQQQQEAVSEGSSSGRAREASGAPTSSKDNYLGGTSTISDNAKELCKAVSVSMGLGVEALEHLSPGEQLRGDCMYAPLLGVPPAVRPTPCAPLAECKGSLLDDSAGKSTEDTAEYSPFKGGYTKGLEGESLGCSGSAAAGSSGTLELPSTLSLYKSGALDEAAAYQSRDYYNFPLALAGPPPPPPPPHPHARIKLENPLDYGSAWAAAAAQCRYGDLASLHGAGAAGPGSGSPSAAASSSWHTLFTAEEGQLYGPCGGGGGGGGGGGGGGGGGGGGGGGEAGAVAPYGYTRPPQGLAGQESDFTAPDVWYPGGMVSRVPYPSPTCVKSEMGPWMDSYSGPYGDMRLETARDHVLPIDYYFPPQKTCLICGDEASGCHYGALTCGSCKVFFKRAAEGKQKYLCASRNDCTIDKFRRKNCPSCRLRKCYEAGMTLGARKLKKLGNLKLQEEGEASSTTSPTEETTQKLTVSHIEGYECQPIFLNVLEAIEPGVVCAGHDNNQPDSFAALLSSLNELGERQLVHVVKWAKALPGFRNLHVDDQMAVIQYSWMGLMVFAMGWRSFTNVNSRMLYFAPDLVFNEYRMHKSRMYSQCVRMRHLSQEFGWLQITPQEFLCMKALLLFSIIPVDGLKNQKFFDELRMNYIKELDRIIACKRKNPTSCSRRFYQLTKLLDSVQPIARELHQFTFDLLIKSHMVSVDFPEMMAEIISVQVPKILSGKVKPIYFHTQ

Inconclusive results are not listed. Activity calls are given as the source filed them. Unless noted, calls follow the shape of the dose curve; as a rule, active = well fitted curve in the direction sought with a large enough effect in the repeat runs; inconclusive = weak or mixed curves; inactive = no such curve, though single readings can be large; an effect the other way counts as inactive or inconclusive.

Chain of Estrogen receptor (Homo sapiens) (P03372 whole entry, looked up): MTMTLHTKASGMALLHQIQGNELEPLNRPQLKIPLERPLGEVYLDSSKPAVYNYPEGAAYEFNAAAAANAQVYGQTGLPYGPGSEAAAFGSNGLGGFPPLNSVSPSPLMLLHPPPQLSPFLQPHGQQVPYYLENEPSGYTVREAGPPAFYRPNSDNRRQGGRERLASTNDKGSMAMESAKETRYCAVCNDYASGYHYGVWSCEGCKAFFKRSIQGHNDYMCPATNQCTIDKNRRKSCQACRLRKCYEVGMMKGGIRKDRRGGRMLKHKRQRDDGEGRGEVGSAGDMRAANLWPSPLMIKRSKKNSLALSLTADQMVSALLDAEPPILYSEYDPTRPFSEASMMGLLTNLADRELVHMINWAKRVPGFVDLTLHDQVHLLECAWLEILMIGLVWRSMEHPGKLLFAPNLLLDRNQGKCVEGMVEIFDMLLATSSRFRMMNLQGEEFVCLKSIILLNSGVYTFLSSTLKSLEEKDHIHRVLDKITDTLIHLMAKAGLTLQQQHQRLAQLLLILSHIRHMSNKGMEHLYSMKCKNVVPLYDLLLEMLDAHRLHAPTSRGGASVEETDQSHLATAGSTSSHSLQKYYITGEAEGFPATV

Consider `CCOC(=O)COc1ccc2c(C)c(CCN(CC)CC)c(=O)oc2c1Cl`, for which the Potency result in test [1], in [2], in test [3], in [4], in test [5] and in [6] was “inactive” in each case. The Potency entry in test [7], in [10], in [11], in test [12], in test [15] and in [16] was “inactive” each time. In addition, the call in test [8], in test [9], in test [13], in test [14] and in [17] was inactive.
For `CCCC(=O)OC`, the Potency entry in [1], in [2], in [3], in [4], in test [5] and in [6] was “inactive” throughout. The Potency result in [7], in test [10], in test [11], in [12] and in test [16] was “inactive” in each case. Also, the result in test [8], in [18], in [13], in [14], in test [19] and in [17] was inactive.
Turning to `COc1cc(S(N)(=O)=O)cc(C(=O)O)c1OC`, the Potency result in [1], in test [2], in test [3], in test [4], in test [5] and in test [6] was “inactive” each time. Also, the Potency entry in [7], in test [10], in [11] and in [12] was “inactive” throughout. The compound was called inactive in test [8], in test [9], in [18], in test [13], in [14] and in test [17].
In the case of `CC(C)c1cc(C(C)C)cc(C(C)C)c1`, the Potency entry in [1], in test [2], in test [3], in [4], in [5] and in [6] was “inactive” throughout. Moreover, the Potency result in [7], in test [10], in [11], in test [12] and in test [16] was “inactive” throughout. The outcome in test [8], in [18], in test [13], in [14], in test [19] and in test [17] was inactive.
For `COc1cc2nc(N3CCN(C(=O)C4CCCO4)CC3)nc(N)c2cc1OC` (configuration not stated), the Potency entry in [1], in [2], in [3], in [4], in test [5] and in [6] was “inactive” in each case. The Potency entry in test [7], in test [10], in [11] and in test [15] was “inactive” each time. Moreover, the call in [8], in [9], in [18], in test [13] and in test [14] was inactive. For the same compound, the Potency in test [16] is 3.35 µM (active).
Turning to `C[n+]1ccccc1/C=N/O`, the Potency entry in [1], in test [2], in [3], in test [4], in [5] and in test [6] was “inactive” each time. The Potency entry in test [7], in [10], in test [11], in test [15] and in test [16] was “inactive” in each case. Further, the call in test [8], in test [9], in [18], in test [13] and in test [14] was inactive.
`CCc1ncc(C)[nH]1`: the Potency entry in test [1], in [2], in [3], in test [4], in test [5] and in test [6] was “inactive” each time. In addition, the Potency entry in [7], in test [10], in [11], in [12], in test [20] and in [16] was “inactive” in each case. Also, the result in [8], in test [18], in [13], in [14] and in test [17] was inactive.
Consider `C=CCOC(=O)CCCCCCCC`, for which the Potency entry in [1], in test [2], in test [3], in test [4], in test [5] and in test [6] was “inactive” each time. Moreover, the Potency entry in [7], in test [10], in test [11] and in test [12] was “inactive” each time. Besides, the outcome in test [8], in test [18], in test [13], in test [14], in [19] and in [17] was inactive.
